Experimental data: PubChem BioAssay (EPA / NIEHS)
Values joined by “and” are separate entries in the source; they are usually repeats but may differ in a detail not shown here. Identical values can stand only once. More than one record can exist for a structure, and the calls need not agree. Active and inactive are the calls of the source. The calls were made as follows: active = hit-call score of the fitted dose curve at least 0.9, where 1 is the maximum; inactive = score below 0.9.

Experiments:
[1] = BSK_BT_PBMCCytotoxicity: PBMC Cytotoxicity Assessment in the BioMAP Diversity Plus: BT Assay (AID 2284225); conditions: primary human B cells with PBMC;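 also: PBMC viability measured by Alamar Blue dye reduction fluorescence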
Summary of the method: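 Viability by Alamar Blue reduction (6 h, ex/em 546/580 nm) after 90 h culture of SEB/TSST-1-activated PBMC (20 ng/mL each) given compound 1 h before activation. DMSO served as baseline for curve fitting.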

[2] = read-out: Secreted IgG (sIgG), gene 3500; assay: BSK_BT_sIgG: BioMAP Diversity Plus: BT Assay for Secreted IgG (sIgG) Biomarker Activity (AID 2284226); conditions: primary human B cells with PBMC
Summary of the method: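 Cells (B cells with peripheral blood mononuclear cells) are dosed, cultured 24 h, then supernatant IgG is measured by ELISA. DMSO serves as negative control; curves are fitted for signal increase.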

Compound	outcome [1]	outcome [2]	AC50 [2]	AC50 [1]
FC(F)(F)C(F)(F)C(F)(F)CC1CO1 (configuration not stated)	inactive	inactive		
CC(C)(C)c1cc(CCC(=O)NCCCCCCNC(=O)CCc2cc(C(C)(C)C)c(O)c(C(C)(C)C)c2)cc(C(C)(C)C)c1O	inactive		1.98 µM (active)	
CCN(CC)c1ccc(N=Nc2ccccc2)cc1	inactive		18 µM (active)	
CCN(CC)c1ccc2c(c1)Oc1cc(N(CC)CC)ccc1C21OC(=O)c2ccccc21			6.43 µM (active)	6.15 µM (active)
NCC(F)(F)C(F)(F)C(F)(F)C(F)(F)C(F)(F)C(F)(F)C(F)(F)C(F)(F)F	inactive	inactive		
C[C@]12CC[C@H]3C(=CCc4cc(O)ccc43)[C@@H]1CCC2=O	inactive		29.1 µM (active)	
Brc1nc2ccccc2s1	inactive	inactive		
C=CC(=O)OCC(F)(F)C(F)(F)C(F)(F)C(F)(F)C(F)(F)C(F)(F)C(F)(F)C(F)F		inactive	46.2 µM (active)	32.5 µM (active) and 22.7 µM (active)
NS(=O)(=O)C(F)(F)C(F)(F)C(F)(F)C(F)(F)C(F)(F)C(F)(F)F	inactive	inactive		
O=C(O)CCC(F)(F)C(F)(F)C(F)(F)F	inactive	inactive		
CC1=CC2C3C=CC(C3)C2C1C (configuration not stated)	inactive		20 µM (active)	
O=C(O)CCC(F)(F)C(F)(F)C(F)(F)C(F)(F)C(F)(F)C(F)(F)C(F)(F)F	inactive		3.33 µM (active) and 5.61 µM (active)	
O=C(Cl)C(F)(F)C(F)(F)C(F)(F)C(F)(F)C(F)(F)C(F)(F)F	inactive	inactive		
